This passage reports inhibition results from PubChem BioAssay AID1259374 (The Scripps Research Institute Molecular Screening Center, 2018).

About 5,900 (0.91%) of roughly 650,000 compounds were called active. Cut-off read from the data, not from the text of the source: active = inhibition above about 50%; inactive = the rest. What follows is part of a selection rich in actives, with near analogues and random picks from the rest.

As a reminder, the inhibition is the relative decrease from the control value, in per cent.

The target of this test is Microphthalmia-associated transcription factor (Homo sapiens) (UniProt O75030). Kind of test: MITF inhibitors, primary screen, biochemical, AlphaScreen, human (AID 1259374).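 Note: 0% = vehicle wells with protein.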 The note with it: AlphaScreen MITF homodimerization, bead proximity signal; at 2.6 µM; active compounds read high.
Chain of Microphthalmia-associated transcription factor (Homo sapiens) (O75030 whole entry, looked up): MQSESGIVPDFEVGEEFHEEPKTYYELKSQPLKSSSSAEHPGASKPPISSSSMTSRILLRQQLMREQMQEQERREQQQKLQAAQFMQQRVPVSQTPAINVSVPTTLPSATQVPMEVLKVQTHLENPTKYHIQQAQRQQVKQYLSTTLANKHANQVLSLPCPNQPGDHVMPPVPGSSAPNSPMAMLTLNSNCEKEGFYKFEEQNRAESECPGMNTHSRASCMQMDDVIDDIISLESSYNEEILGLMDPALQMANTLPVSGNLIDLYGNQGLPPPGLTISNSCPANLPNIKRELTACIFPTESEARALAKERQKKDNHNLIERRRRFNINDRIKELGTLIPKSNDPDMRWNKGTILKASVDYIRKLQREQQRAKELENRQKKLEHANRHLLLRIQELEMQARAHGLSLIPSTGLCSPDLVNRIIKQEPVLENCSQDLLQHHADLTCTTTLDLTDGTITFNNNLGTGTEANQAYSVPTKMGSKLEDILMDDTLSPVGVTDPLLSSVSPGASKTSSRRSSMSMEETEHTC
For the compound `Cc1ccc2c(c1)-c1onc(C(=O)Nc3ccc(Cl)cn3)c1CO2`, the inhibition was 12.1% (inactive).
Take `COc1cc(CN2CCN(CCO)CC2)c([N+](=O)[O-])cc1OC`: the inhibition was 13.5% (inactive).
On to `CNC(=O)c1cc(F)ccc1Nc1cc(Nc2ccc(NC(C)=O)cn2)ncc1C(F)(F)F`, for which the inhibition is 1.21% (inactive).
On to `O=S(=O)(c1cc(Br)ccc1Br)N1CCN(CCO)CC1`, for which the inhibition is 7.82% (inactive).
For `Cc1ccccc1-n1c(=S)sc2c(=O)n(-c3ccccc3)c(SCc3cc(=O)n4cc(Cl)ccc4n3)nc21`, the inhibition was -24.2% (inactive).
In the case of `O=C(Cc1cccc2ccccc12)Nc1nnc(-c2ccco2)o1`, the inhibition is 6.58% (inactive).
The result for `Cc1ccc2nc3sc(C(=O)N4CC(=O)Nc5ccccc54)c(N)c3cc2c1` reads -4.39% (inactive); that for `Cc1ccc(Nc2nc3nonc3nc2N2CCN(C(=O)c3ccccc3)CC2)cc1Cl`, 2.8% (inactive); that for `O=c1c2sc(=S)n(CCc3ccccc3)c2[nH]c(=S)n1Cc1ccco1`, -11.5% (inactive).
As for `C[n+]1ccc(C(=O)N/N=C/c2ccc(Cl)cc2Cl)cc1`, the figure is 0.41% (inactive); as for `CC(=O)Nc1cc(C(=O)NCCN2CCOCC2)cc(-n2ncc3cc(Nc4c(Cl)cccc4Cl)ccc32)c1`, -3% (inactive); as for `CC12CCOCC1C2C(=O)Nc1ccc(N=Nc2ccccc2)cc1` (stereo unspecified), -6.59% (inactive).
The result for `COc1c(S(=O)(=O)N2CCN(Cc3ccccc3)CC2)ccc(Cl)c1Cl` reads -5.29% (inactive).
Consider `Cc1nc(N2CCCCC2C)c2c(C)c(C(=O)NC3CCCCC3)sc2n1` (stereo unspecified), for which the inhibition is 9.14% (inactive).
As for `CCOc1cccc(CN2CCCCC2)c1O`, the inhibition was 12.8% (inactive).
The result for `COc1cc(/C=C(/C#N)C(N)=S)c(Br)cc1O` reads 24.1% (inactive); that for `COc1ccc(/C=C/c2cc[n+](C)cc2)c(OC)c1`, -10.4% (inactive).
Regarding `O=C1c2ccccc2C(O)N1Cc1ccccc1Cl` (stereo unspecified), the inhibition was 79.6% (active).
As for `Cc1ccc(/C=C(\C#N)C(N)=O)c(C)c1`, the figure is 6.24% (inactive); as for `O=C(Oc1ccc2sc(=O)oc2c1)c1cccc(C(F)(F)F)c1`, -7.72% (inactive).
Consider `CC1=CC(C)(C)N2C(=O)C(=O)c3cc(OC(=O)C(C)(C)C)cc1c32`, for which the inhibition was -9.06% (inactive).
On to `CC(=O)N(C)c1ccc(NC(=O)COc2cc(C)ccc2C)cc1`, for which the inhibition was -10.1% (inactive).
As for `C=CCn1c(C)cc(-c2csc(NC(=O)c3ccc([N+](=O)[O-])s3)n2)c1C`, the inhibition is 5.62% (inactive).
As for `Cc1ccc(C)c(OCCN2CCOCC2)c1C`, the figure is 54.9% (active); as for `c1ccc(CN2CCC(Nc3nc(NCc4ccc5c(c4)OCO5)nc4c3ncn4C3CCCCC3)CC2)cc1`, 16.3% (inactive).
For `CN(C)/N=C/C=C1\CCC/C(=C\c2ccc([N+](=O)[O-])cc2)C1=O`, the inhibition was -2.41% (inactive).
The result for `O=C(O)CNC(=O)/C(=C/c1ccc2c(c1)OCO2)NC(=O)c1cccc(Br)c1` reads -6.12% (inactive).
The result for `Cc1[nH]c(=O)[nH]c(=O)c1S(=O)(=O)N1CCOc2ccccc21` reads 5.78% (inactive); that for `Nc1nc(NCCO)cc(Nc2ccc(C(F)(F)F)cc2)n1`, -1.49% (inactive).
As for `CC1CN(CCOc2ccccc2[N+](=O)[O-])CC(C)O1` (stereo unspecified), the figure is 50.7% (active).
Regarding `C=CCN=Cc1c(C)[nH]n(-c2ccc([N+](=O)[O-])cc2)c1=O`, the inhibition is 0.33% (inactive).
As for `Cc1nc(NC(=O)c2cc(Br)ccc2Cl)sc1C`, the figure is 53.2% (active).
As for `COCCCN1C(=O)c2cccc3cccc(c23)C1=O`, the figure is 1.36% (inactive); as for `CCN(Cc1ccccc1)Cc1cc(OC)c(OC)c(OC)c1`, 5.59% (inactive); as for `COc1cccc(/C=C(\C#N)c2nc3ccccc3[nH]2)c1OCc1ccc(Cl)cc1Cl`, 52.7% (active).
With `O=C(CSc1ccc2nc(-c3ccccc3)cn2n1)Nc1cccc2ccccc12`, the inhibition is -15.1% (inactive).
As for `O=C1N[C@H](Cc2ccc(O)cc2)C(=O)N2CCN(C(=O)c3ccccc3Cl)C[C@H]12`, the figure is -6.27% (inactive); as for `Cc1nc(Nc2ccncc2)cc(-c2ccc(F)cc2)n1`, 0.1% (inactive); as for `c1ccc(OCCCCn2nnc(-c3ccncc3)n2)cc1`, 10.3% (inactive).
As to `c1ccc(-c2cc(NCCCn3ccnc3)nc(-c3ccccn3)n2)nc1`, the inhibition is 115% (active).
The result for `Cc1ccc(OCCN2CCNCC2)cc1C` reads 9.7% (inactive); that for `O=C(NCC1CCCO1)C1CCC(Cn2c(SCc3ccc([N+](=O)[O-])cc3)nc3ccccc3c2=O)CC1` (stereo unspecified), 1.86% (inactive).
As for `CCCN(CCC)C(=O)C(Cc1ccccc1)N1C(=O)C2C3C=CC(C3)C2C1=O` (stereo unspecified), the figure is -7.73% (inactive).
As for `CCC(C)NCC(=O)Nc1cccc(C)c1C` (stereo unspecified), the figure is -0.21% (inactive).
Turning to `Cc1ccc(C(=O)Nc2cccc(C(=O)N/N=C/c3ccc(C#N)cc3)c2)cc1`, the inhibition is 2.24% (inactive).
The result for `CCOc1ccc(-c2ncnn2-c2sc3c(c2C#N)CCCC3)cc1` reads -3.27% (inactive).
As for `O=C(COc1ccc([N+](=O)[O-])cc1)Nc1ccc(Cl)cc1`, the figure is 12.6% (inactive).
As for `CC1(C(=O)O)NC(c2cc(Cl)cc(Cl)c2O)C2C(=O)N(c3ccccc3)C(=O)C21` (stereo unspecified), the inhibition was -2.7% (inactive).
As for `O=C(COc1ccc2c3c(c(=O)oc2c1)CCC3)Nc1cccc2ncccc12`, the figure is 2.18% (inactive); as for `CCCCC(C(=O)O)N1C(=O)/C(=C2/C(=O)N(C(C)=O)c3ccccc32)SC1=S` (stereo unspecified), 6.57% (inactive).
As for `O=C(Nc1ccc(N2CCC(NCc3ccc4c(c3)OCO4)CC2)cc1)C1CCCC1`, the figure is -10.3% (inactive); as for `CC(=O)N1CCN(CC(=O)Nc2ccc(C)c(F)c2)CC1`, 52.6% (active).
Take `Cc1cc(NC(=O)CNCCCN(C)C)no1`: the inhibition is 64.8% (active).
The result for `Cc1nc2sccn2c1CN1CCC(C2(Cc3ccccc3)NC(=O)NC2=O)CC1` (stereo unspecified) reads -18.4% (inactive); that for `Fc1cccc(Cl)c1Cn1nnc(-c2ccncc2)n1`, 74% (active).
The result for `O=C1N[C@H](CO)C(=O)N2CCN(Cc3cccc(F)c3)C[C@H]12` reads 10.2% (inactive).
As for `Cc1cccc(Nc2nc(=O)[nH]nc2C)c1`, the figure is 13.2% (inactive); as for `CCOc1cc(CN2CCN(Cc3cccc(OC)c3)C(CCO)C2)ccc1O` (stereo unspecified), -2.92% (inactive).
`CS(=O)(=O)N(Cc1ccccc1)c1ccccc1C(=O)N1CCCCCC1`: the inhibition is -12% (inactive).
For `Cc1nnc(NC(=O)CSc2nc(C3CCCCC3)nc3ccccc23)s1`, the inhibition is -12.8% (inactive).
Turning to `COc1ccc(OC(=O)COc2ccc(Br)cc2)cc1`, the inhibition is 1.98% (inactive).
As for `CCOc1ccc(C(=O)Nc2cccc(-c3nc4cc(C)cc(C)c4o3)c2)cc1[N+](=O)[O-]`, the figure is 8.35% (inactive).
The result for `COc1cc(NC(=O)CSc2nnc(-c3ccoc3C)n2CC(C)C)cc(OC)c1` reads 9.5% (inactive).
As for `COc1cccc(C(=O)N2CCN(Cc3cc(OC)c(OC)cc3OC)CC2)c1`, the figure is 63.4% (active).
Consider `CN(C)c1cccc(Nc2ccc(-c3cccc(C=O)c3)cn2)c1`, for which the inhibition was 50.8% (active).
On to `COc1cc(NC(C)C(=O)Nc2ccc(C(C)=O)cc2)cc(OC)c1` (stereo unspecified), for which the inhibition was 0.12% (inactive).
The result for `CC(NCCCN1CCOCC1)C(=O)Nc1ccccc1` (stereo unspecified) reads 77.6% (active); that for `CC(C(=O)O)N1C(=O)S/C(=C\c2ccccc2)C1=O` (stereo unspecified), 8.38% (inactive).
The result for `COc1ccc2c(c1)OC(C)CN(C(=O)C1CCCCCN1C)C2` (stereo unspecified) reads 1.95% (inactive).
The result for `Cc1ccc2nc(CN3CCN(C=O)CC3)nc(N3CCSCC3)c2c1` reads -5.97% (inactive); that for `CCOC(=O)N1CCC(N(CCOC)C(=S)Nc2ccccc2F)CC1`, -9.05% (inactive).
Regarding `COCCCN(C(=O)c1cc2ccccc2o1)C1(C(=O)Nc2ccccc2)CCCC1`, the inhibition was 6.26% (inactive).
Regarding `COc1cc(CN2CCN(Cc3ccc(C)cc3)CC2)c([N+](=O)[O-])cc1OC`, the inhibition is 80.6% (active).
Regarding `CCOC(=O)c1ccc2c(c1)nc(C(C)C)n2CC`, the inhibition was 29.7% (inactive).
With `O=C(Nc1ccc(C(=O)N2CCCCC2)cc1)c1cccc(I)c1`, the inhibition was -4.21% (inactive).
The result for `O=C(O)CCC(=O)Nc1ccc([N+](=O)[O-])cc1` reads -7.16% (inactive); that for `CS(=O)(=O)N1CCN(Cc2cccc(Cl)c2)CC1`, 70.2% (active); that for `Nc1nccc(-c2ccc3nc(C4COc5ccc(Br)cc5C4)[nH]c3c2)n1` (stereo unspecified), 8.16% (inactive).
As for `CC1C2Oc3ccccc3C1Oc1ccccc12` (stereo unspecified), the figure is 4.85% (inactive); as for `Cc1ccc(NC(=O)Nc2nnc(CC(=O)Nc3ccccc3C)s2)cc1C`, 17.1% (inactive).
As for `Cc1cccc(N2C(=O)NC(=O)/C(=C\c3ccc(C)o3)C2=O)c1`, the figure is 2.19% (inactive).
Take `COc1ccccc1C1CN(Cc2ccc(NC(C)=O)s2)Cc2ccccc2O1` (stereo unspecified): the inhibition is 1.08% (inactive).
The result for `COC(=O)Oc1c([N+](=O)[O-])cc2oc(=O)sc2c1[N+](=O)[O-]` reads 59.1% (active).
As to `O=C(COc1ccc(Cl)cc1)N/N=C/c1ccc([N+](=O)[O-])c(O)c1`, the inhibition is -8.51% (inactive).
As to `CCOC(=O)C1=C(O)/C(=C\c2cccc(Cl)c2)N=C1C`, the inhibition is -3.89% (inactive).
As to `CC(=O)N1CCN(C(=O)c2ccc(N3CC4CC(C3)c3cccc(=O)n3C4)c(NC(=O)c3cccnc3)c2)CC1` (stereo unspecified), the inhibition was 60% (active).
In the case of `COc1cc2nc(-c3cccc(C(C)=O)c3)nc(Nc3ccc(N4CCOCC4)cc3)c2cc1OC`, the inhibition was 1.79% (inactive).
As for `COc1ccc(Cc2nnc(N/N=C/c3ccccc3O)[nH]c2=O)cc1OC`, the figure is 112% (active); as for `COc1ccccc1N=Cc1cccc(O)c1O`, -5.98% (inactive).
The result for `Cc1cccc(CN2CCC(N3CCN(C(=O)c4cccs4)CC3)CCC2=O)c1` (stereo unspecified) reads -6.77% (inactive); that for `CC(=O)N1C(=O)C(=O)c2cc(Cl)ccc21`, -11.3% (inactive); that for `Cc1c(C(=O)C(=O)N2CCCC2)c2ccccc2n1C`, -1.62% (inactive).
As for `Clc1ccc(-c2csc(Nc3cccc4ccccc34)n2)cc1Cl`, the figure is 0.76% (inactive); as for `COc1ccc(OCCCC(=O)Oc2ccc(OC)cc2)cc1`, 80.3% (active); as for `COc1ccc(C(=O)N2CCN(Cc3cccc(OC)c3OC)CC2)cc1OC`, 44.2% (inactive).
Take `CCC(C)c1ccccc1NC(=O)C(C)Cl` (stereo unspecified): the inhibition was -5.29% (inactive).
